Laboratory results as given in the supplement of paper PMC11417369.
± gives the standard deviation of the averaged measurements. In all, about 25,000 sequences were measured (“ln(normalized median fluorescence intensity)”: median about 8.9, highest 2% from about 10 on). Shown is part of a subset that was picked to be rich in the highest values.

test system: PfAP2-LT AP2 domain (GST-tagged); test: gcPBM binding intensity (ln(normalized median fluorescence intensity)); higher = stronger DNA binding
In short: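 The binding buffer was 1× PBS containing 1% milk, 0.2 mg/ml BSA, 0.5% salmon testes DNA and 0.03% Triton X-100. In it, GST-tagged P. falciparum DNA-binding domains expressed in E. coli were applied for 1 h to an Agilent 4 × 180k array of primer-extended double-stranded 36-bp intergenic genomic probes plus negative controls. Binding intensity, read with Alexa488 anti-GST antibody and a 488 nm scan, is the highest Masliner-normalised natural-log median intensity across replicate spots of either probe orientation.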

Sequence	gcPBM binding intensity (ln)
TGTACACCCAGAAATGCACACACATATATATATATA [CACACA_site8716]	9.94 ± 0.29
TAAATACATTTATGTACACACACATAGATGTATATT [CACACA_site5618]	9.22 ± 0.36
ATTCAAATATTAAAAAGTACAAAAAAAAAACAAAAA [XGTACX_site1174]	8.63 ± 0.5
AAAATAATAATAGGCACACATATATATATATATATA [CACACA_site2058]	9.99 ± 0.21
AATATAATATAAGGATCACACACAAACACCCATATA [CACACA_site8084]	9.77 ± 0.2
AAAAAAAAAAGACACACACACACACGGAGATATATA [CACACA_site6216]	10.4 ± 0.19
CGCGCACCCAGACACACACACACACCCATATATATA [CACACA_site2203]	9.96 ± 0.25
AGGAGGAACAAACAAAACAATAAAAATTATAATAAA [GTGCAC_negctrl_site206]	8.78 ± 0.64
TATACATACATACATACACACACACCGATATATACA [CACACA_site8184]	9.89 ± 0.11
AAAATTTAATATAATGCACACATAAAAAAAAAATCA [CACACA_site7882]	8.87 ± 0.42
TGCCCTTTGGTTATAACACACATGCACACGTAAATA [CACACA_site7750]	9.4 ± 0.23
ATTTATATGTAGATGTGTACTTAATTGTAATGTGTT [XGTACX_site6422]	8.95 ± 0.45
TTTCTTTATTTATAATAATTTTTTATTAAAAATAGA [CACACA_negctrl_site1610]	8 ± 0.49
AAAAAACACGGACACACACACATATACATACATACA [CACACA_site5470]	9.98 ± 0.41
AAATAAATAAATTAACGTACATAATAACATTAATAT [XGTACX_site8567]	8.86 ± 0.47
AAAATATAGTAACACATACACACATATATATTTATA [CACACA_site2504]	9.19 ± 0.38
TATATATATATGTGCACACCAATTGTATGTAATATA [CACACA_site3889]	9.32 ± 0.2
TGTAATAAAATAATTAGTACACATATATGTATATTT [XGTACX_site5896]	8.72 ± 0.33
TTGAAGGTGGCAATGTGTACATAGAATAACCAGTGC [XGTACX_site4738]	9.15 ± 0.54
GAAACGATTTAATACACACACGTATTATAGATATAT [CACACA_site6666]	9.25 ± 0.34
TATACACACAGACATGCATGCACATATATATATACA [TGCATGCA_site30]	9.54 ± 0.42
ACAAACAAAGAAAGAACACACATACACAAGATACCT [CACACA_site7353]	9.54 ± 0.26
AAAAAAAAAAAAAAAACACACATAAAAATATAATAA [CACACA_site3855]	8.74 ± 0.63
TTTTAAATATGCAGATGTACATTATAATGTTTTATT [XGTACX_site2079]	8.87 ± 0.47

Sequence	gcPBM binding intensity (ln)
AATAATATATTTAGGGGTACATAATAATATATTTTA [XGTACX_site8366]	8.66 ± 0.3
AAGGATCACGCACAAACACACATATTTATATTTATA [CACACA_site6405]	9.14 ± 0.45
CACACAAAGGAATATACACACATATTTATATTTATA [CACACA_site7841]	9.21 ± 0.44
TAAAAATATAAAACATGTACATATATGCATATATTT [XGTACX_site8093]	8.86 ± 0.48
CCCGAACAAACAAATAAACACACAAAAAAAAATATA [CACACA_site8540]	9.15 ± 0.47
AGCAAATACAAACACACACACACATATACATATATA [CACACA_site3497]	10.1 ± 0.26
TATATATATATATATACATGCATCATTGTTCACCTT [TGCATGCA_site177]	10.2 ± 0.35
TGGGAAAAAATATATGCACACCCCCCAAAAAAAAAA [CACACA_site8696]	10.48 ± 0.071
GTAAGAAACAGACACACACACATATATATATATATA [CACACA_site794]	10.21 ± 0.064
TACACGCATGGACACACACACACACCCATATATATA [CACACA_site4522]	10.3 ± 0.35
TTTTTTATATATGTGTGTGTGTGTGTGTCAAGTTTA [GTGCAC_negctrl_site460]	10.3 ± 0.24
TACAAAAATGTAGTCACACATATGTATACTTTTATG [CACACA_site5607]	8.85 ± 0.42
AGAGAGAGAAATACAAGTACATGTGAAACCAATCTA [XGTACX_site2767]	9.04 ± 0.46
AGGATATGCAGACACACACACATATAGATTTATATA [CACACA_site7100]	9.56 ± 0.43
TTGAAAATACAAAATTGTACAAAGATTTAAATAAAA [XGTACX_site1182]	8.7 ± 0.49
AAAAGGAACAGACACACACACATATATAAATATGTA [CACACA_site7656]	9.8 ± 0.42
TACAGATACAGATACACACACACACCGAAATAAATA [CACACA_site4865]	10.2 ± 0.43
TATTAATATGGTAATACACACTAATATACTTTTGTT [CACACA_site6860]	8.89 ± 0.5
GTTTAAAATCTTTGCACACATATAAATAAATATATT [CACACA_site2555]	8.9 ± 0.41
CAAAAAAACAAACACACACACACACCGATATATATA [CACACA_site9218]	10.1 ± 0.23
TGTTATTCTGCATATACACACAAATAACAATTTAAA [CACACA_site6943]	8.67 ± 0.38
AACACAAGAACAGAACGTACACACACATATATATAT [XGTACX_site7347]	9.84 ± 0.13
TATCATAAAATATGTAGTACGTATATATATAAAAAT [XGTACX_site5455]	8.97 ± 0.41
